Bioassay records as filed in PubChem.
CHT inh: human CHT choline transport inhibition | Q9GZV3 | actives 0.86% (n = 310,000) | CHT-expressing cells, membrane potential dye, choline response; stronger effect = lower value | AID 488975 | B-score at 10 µM;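 active means B-score over 3 SD under the library average, and starting fluorescence ratio not unusually high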;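 further: choline stimulus applied at its EC90 after an EC20 pre-addition; B-score computed on integrated fluorescence ratio after choline addition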
GPR7 antag: blocks human GPR7 receptor signaling. GPR7-expressing cells, fluorescence antagonist assay. inhibition, % at 4.4 µM. actives 1.1% (n = 290,000). AID 1861; in the data active means inhibition above about 16%, passing the limit was not always enough;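 further: cells stimulated with the agonist NPW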
TMEM16A inh: blocks the mouse calcium-activated chloride channel TMEM16A; actives 1.2% (n = 310,000); AID 588511; HEK293 TMEM16A/YFP iodide influx fluorescence, ionomycin; Q8BHY3; normalized B-score (activity score, 25-100; higher = stronger inhibition) at 10 µM;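 active means ratio plate-corrected score three or more library SD toward inhibition, starting fluorescence score within five deviations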;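 further: score derived from kinetic fluorescence span divided by baseline fluorescence per well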
Kir21 block: blocks the mouse Kir2.1 inward-rectifier potassium channel; B-score at 10 µM; actives 0.85% (n = 310,000); HEK293-Kir2.1, FluxOR thallium flux fluorescence; stronger effect = lower value; P35561; AID 1672;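 active means fluorescence ratio B-score at or below minus 3 SD of library scores, with starting-brightness B-score within 2 SD, cut at about -4.2 in these data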;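 further: channel flux triggered by added potassium and thallium sulfate stimulus; B-score of peak minus minimum fluorescence over baseline after thallium stimulus; more negative B-score means stronger Kir2.1 block with less thallium influx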
Target sequence (P35561 whole entry, looked up): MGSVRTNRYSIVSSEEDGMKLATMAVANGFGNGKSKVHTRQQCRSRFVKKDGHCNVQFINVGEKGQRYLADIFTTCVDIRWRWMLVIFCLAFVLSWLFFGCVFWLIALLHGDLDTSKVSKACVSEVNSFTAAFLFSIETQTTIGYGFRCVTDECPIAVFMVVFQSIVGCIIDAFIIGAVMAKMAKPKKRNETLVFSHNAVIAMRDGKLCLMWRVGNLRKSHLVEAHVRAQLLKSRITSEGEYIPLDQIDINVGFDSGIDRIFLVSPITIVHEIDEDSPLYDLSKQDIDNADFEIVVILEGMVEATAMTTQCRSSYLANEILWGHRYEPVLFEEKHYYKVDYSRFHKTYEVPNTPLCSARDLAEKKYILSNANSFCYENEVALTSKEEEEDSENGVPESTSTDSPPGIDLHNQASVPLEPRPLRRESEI
CHT PAM: human CHT allosteric activation; CHT-expressing cells, membrane potential dye, choline EC20; stronger effect = higher value; LV-AA mutant CHT in HEK293 cells; B-score at 10 µM; actives 0.49% (n = 310,000); AID 488977;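 active means initial fluorescence not abnormally high and integrated response B-score, plate-corrected, over 3 SD above library mean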
TMEM16A act: activates or potentiates the mouse TMEM16A chloride channel; HEK293 TMEM16A/YFP-H148Q/I152L, iodide quench fluorescence; stronger effect = lower value; B-score at 10 µM; actives 0.3% (n = 340,000);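 active means fluorescence-ratio B-score plate-corrected deviation score at least 3 library SD below zero, with starting fluorescence score within 5 deviations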;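 further: channel opened by trigger with iodide after compound preincubation; score built on the fluorescence ratio of max minus min over baseline; more negative score means more quench and so TMEM16A activation or potentiation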
CHT inh conf: confirmation of human choline transporter CHT inhibitors. shares compounds with CHT inh. CHT-expressing cells, choline membrane potential dye; LV-to-AA substituted CHT, HEK293 cells. CHT activity remaining % of control (stronger effect = lower value), % at 10 µM. actives 70% (n = 2,400). AID 493221;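 active means choline transporter activity left, mean of duplicates at 10 µM, below buffer-only control mean minus 3 SD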;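 further: depolarization triggered by choline at its EC90 following an EC20 pre-addition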
HEK293 CHT ctr: activity in parental HEK293 cells lacking CHT | membrane potential dye, choline response; active = decrease or increase beyond buffer ±3SD | membrane potential ratio readout (active if shifted either direction beyond buffer ±3SD; no single direction) at 10 µM | actives 4% (n = 2,400) | shares compounds with CHT inh;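 further: parental cells lack the transporter so any hit is non-specific; ratio is peak minus trough fluorescence over baseline after EC90 choline challenge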
Numbers stand for hits; n = inactive; x = no result given. Compounds with a hit are over-represented: about 3.7% of the library has one in this group of screens.

SMILES	CHT inh	GPR7 antag	TMEM16A inh	Kir21 block	CHT PAM	TMEM16A act	CHT inh conf	HEK293 CHT ctr
Cc1[nH]c2ccccc2c1C(=O)CSc1ccc(Cl)cc1	n	n	n	n	n	n	x	x
Oc1c(Cl)cc(Cl)cc1C=Nc1ccc(Br)cc1	-6.5	n	n	n	n	n	51%	n
O=C(Oc1ccc2c3c(c(=O)oc2c1)CCC3)c1ccco1	n	n	n	n	n	n	x	x
O=C(CC12CC3CC(CC(C3)C1)C2)NCc1ccc(F)cc1	n	n	n	n	n	n	x	x
CCC(=O)N(c1ccc(C(=O)O)cc1)c1nc(-c2ccc(OC)cc2)c(C)s1	n	n	n	n	n	n	x	x
Cc1ccc(C)[n+](CC(=O)c2ccc(-c3ccccc3)cc2)c1	-4.9	n	n	n	n	n	25%	n
CCC(C)(C(=O)NC1CCCCC1)N(Cc1ccco1)C(=O)CNC(=O)c1ccccc1 (stereo not given)	n	n	n	n	n	n	x	x
COc1cc(/C=C2\SC(=Nc3ccccc3OC)NC2=O)ccc1O	-5.39	n	n	n	n	n	n	n
CCOC(=O)N1CCN(C(=O)c2oc3ccc(S(=O)(=O)N4CCCCCC4)cc3c2C)CC1	-6.2	n	n	n	n	n	67%	n
CCCCCCCCN1[C@@H](CC(=O)O)c2ccc(C(F)(F)F)cc2S1(=O)=O	-6.1	x	n	n	n	n	65%	n
CC1(C)C2CCC1(CS(=O)(=O)Nc1ccc(S(=O)(=O)N3CCCCC3)cc1)C(=O)C2 (stereo not given)	n	n	n	n	n	n	x	x
CN1CCN(C(=O)CCCN2C(=O)/C(=C/c3ccccc3)SC2=S)CC1	-6.6	n	n	n	n	n	46%	n
COc1cccc(CN2CCCC(C(=O)c3ccc4c(c3)OCO4)C2)c1OC (stereo not given)	-12	n	n	n	n	n	n	n
Cc1cc(S(=O)(=O)NCc2ccncc2)c(C)cc1Br	-5	n	n	n	n	n	67%	n
O=C(O)CC(NC(=O)CC(c1ccccc1)c1ccccc1)c1cccc([N+](=O)[O-])c1 (stereo not given)	n	n	n	n	n	n	x	x
O=c1cc(-c2ccccc2)c2c(O)cc(O)cc2o1	-4.97	n	n	n	n	n	50.4%	n
CCCCC1=CC2=C(c3ccco3)C(=O)C(C)(OC(=O)c3ccc(OC)cc3)C(=O)C2=CN1C1CC1 (stereo not given)	n	x	n	n	n	n	x	x
O=C(C1CCN(S(=O)(=O)c2cccc3cccnc23)CC1)N1CCCCC1	n	n	n	n	n	n	x	x
CN(CCC#N)C(=O)COC(=O)c1ccccc1C(=O)c1ccc(Cl)c([N+](=O)[O-])c1	-4.9	n	n	n	n	n	49%	n
